Test results published in PubChem BioAssay.
Calls of active or inactive are those of the source. Unless noted, how the calls were made is not given here.

Experiments:
[1] = test system: Wnt5a (protein binding on small-molecule microarray); experiment: Wnt5a binders on small-molecule microarray, primary screen, biophysical, 635/667 nm fluorescence (AID 1142); conditions: 635 nm fluorescence, higher = more signal;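 further: fluorescence read at 667 nm with signal to noise per printed feature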
[2] = cell viability in Huh7 cells, primary screen, cytotoxicity control for HCV replication inhibitor project, CellTiter-Glo luminescence, basal, 48 h (AID 1143); conditions: Huh7 HCV replicon, higher = more signal, called active from +8 up or from −8 down;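 further: Huh7 hepatoma cells carrying a hepatitis C replication reporter with no stimulus; test concentration not given here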
[3] = P. aeruginosa biofilm formation inhibitors, primary screen, PAO1 strain, BacTiter-Glo luminescence, LB-PBS (AID 1144); conditions: 12 h, higher = more signal
[4] = CREB reporter modulators without forskolin, primary screen, cell-based, PC12, CRE-LacZ reporter, unstimulated (AID 1145); conditions: no forskolin, luminescence, 4.5 h, higher = more signal, called active from +8 up or from −8 down
[5] = CREB reporter modulators under forskolin, primary screen, cell-based, PC12, CRE-LacZ reporter, forskolin-stimulated (AID 1146); conditions: luminescence, 4.5 h, higher = more signal, called active from +8 up or from −8 down;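 further: PC12 cells with 6xCRE LacZ reporter stimulated by forskolin 10 µM; beta-galactosidase reporter signal reflecting CREB driven transcription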
[6] = biological target: Streptavidin (Streptomyces avidinii) (UniProt P22629); experiment: streptavidin binders on small-molecule microarray, primary screen, artefact control for SMM compound annotation, biophysical, 635/667 nm fluorescence (AID 1147); conditions: streptavidin binding, higher = more signal;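 further: signal reflects streptavidin binding to arrayed compounds as a control protein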
Sequence of Streptavidin (Streptomyces avidinii) (P22629 whole entry, looked up): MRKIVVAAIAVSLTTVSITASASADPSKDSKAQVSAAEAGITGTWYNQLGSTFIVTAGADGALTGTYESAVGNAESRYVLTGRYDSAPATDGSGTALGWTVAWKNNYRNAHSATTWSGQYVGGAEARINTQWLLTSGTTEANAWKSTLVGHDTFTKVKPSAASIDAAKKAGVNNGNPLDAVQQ

[7] = small-molecule binders of probe aInhba, primary screen, biochemical, small-molecule microarray, 635/667 nm fluorescence (AID 1148); conditions: higher = more signal;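 further: score merges 667nm spot fluorescence with signal-to-noise for antibody binding to printed compounds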
Torsin-1A (Homo sapiens) [8] = biological target: Torsin-1A (Homo sapiens) (UniProt O14656); experiment: torsin A binders from cell lysate, primary screen, small-molecule microarray, wild-type, 635/667 nm (AID 1149); conditions: COS7 hTOR1A-WT lysate, 635 nm fluorescence, higher = more signal
Sequence of Torsin-1A (Homo sapiens) (O14656 whole entry, looked up): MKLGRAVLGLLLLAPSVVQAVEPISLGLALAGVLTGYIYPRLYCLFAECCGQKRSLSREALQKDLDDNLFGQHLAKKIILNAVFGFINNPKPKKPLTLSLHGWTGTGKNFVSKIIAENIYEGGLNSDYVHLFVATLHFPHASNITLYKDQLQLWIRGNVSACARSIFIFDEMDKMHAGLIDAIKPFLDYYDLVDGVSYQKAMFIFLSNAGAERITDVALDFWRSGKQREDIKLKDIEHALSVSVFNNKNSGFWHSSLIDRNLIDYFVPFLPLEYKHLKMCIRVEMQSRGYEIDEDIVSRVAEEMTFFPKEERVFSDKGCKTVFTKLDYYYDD

Torsin-1A (Homo sapiens) [9] = biological target: Torsin-1A (Homo sapiens) (UniProt O14656); experiment: small-molecule binders of mutant TOR1A in lysate, primary screen, cell lysate, small-molecule microarray, COS7 lysate, 635/667 nm fluorescence (AID 1150); conditions: COS7 hTOR1A mutant lysate, 635 nm fluorescence, higher = more signal;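 further: score pools 667 nm emission and signal to noise measuring lysate protein binding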
[10] = test system: Sonic hedgehog protein (Shh); experiment: small-molecule binders of Shh protein, primary screen, biochemical, small-molecule microarray, 635/667 nm fluorescence (AID 1151); conditions: small-molecule microarray binding, 635 nm fluorescence; higher = more signal;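 further: Shh protein binding to compounds spotted on small-molecule microarray slides; score combines spot fluorescence intensity with signal-to-noise across triplicate slides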
[11] = E. coli DRC41 culture turbidity changes, primary screen, E. coli filamentation inducer project, strain DRC41, OD650, 48 h (AID 1152);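 further: E. coli MC1000 strain DRC41 lacking acrAB efflux pump and sulA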; conditions: E. coli DRC41 (acrAB sulA), higher = more signal, called active from +8 up or from −8 down
[12] = small-molecule binders of probe aLefty1, primary screen, biochemical, small-molecule microarray, 635/667 nm fluorescence (AID 1153); conditions: higher = more signal;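 further: score merges spot fluorescence with signal-to-noise ratio from the scanned slide images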
[13] = PSAC antagonists in infected red cells, primary screen, cell-based, P. falciparum Indochina, OD700, 1 h (AID 1154); conditions: P. falciparum Indochina infected RBC osmotic lysis, higher = more signal, called active from +8 up or from −8 down
[14] = PSAC antagonists in infected red cells, primary screen, cell-based, P. falciparum Indochina, OD700, 2 h (AID 1155);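 further: lysis reports solute entry through the parasite surface anion channel PSAC; channel blockers reduce lysis of infected cells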; conditions: P. falciparum Indochina infected erythrocytes, osmotic lysis OD700; higher = more signal, called active from +8 up or from −8 down
[15] = osmotic lysis modulators in infected erythrocytes, primary screen, PSAC antagonist project, cell-based, P. falciparum Indochina, OD700, 3 h (AID 1156); conditions: higher = more signal, called active from +8 up or from −8 down
[16] = PSAC antagonists in infected red cells, primary screen, cell-based, P. falciparum Indochina, OD700, 18 h (AID 1157); conditions: P. falciparum Indochina infected erythrocytes, osmotic lysis OD700, 18 h; higher = more signal, called active from +8 up or from −8 down
[17] = modulators of S6 phosphorylation in cells, primary screen, cell-based, A549, cytoblot, luminescence, serum-stimulated (AID 1158); conditions: A549 phospho-S6 cytoblot, 5 h, higher = more signal;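 further: serum-stimulated A549 lung adenocarcinoma cells; signal is phosphorylated S6 detected by cytoblot immunostaining with HRP secondary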
[18] = biological target: NADPH oxidase 2 (Homo sapiens) (UniProt P04839); experiment: NOX2-dependent H2O2 signal modulators, primary screen, NOX inhibitor project, cell-based, HEK293-NOX2, PMA-stimulated, Amplex Red fluorescence (AID 1159); conditions: 45 min, higher = more signal, called active from +8 up or from −8 down; further: test concentration not given here
Sequence of NADPH oxidase 2 (Homo sapiens) (P04839 whole entry, looked up): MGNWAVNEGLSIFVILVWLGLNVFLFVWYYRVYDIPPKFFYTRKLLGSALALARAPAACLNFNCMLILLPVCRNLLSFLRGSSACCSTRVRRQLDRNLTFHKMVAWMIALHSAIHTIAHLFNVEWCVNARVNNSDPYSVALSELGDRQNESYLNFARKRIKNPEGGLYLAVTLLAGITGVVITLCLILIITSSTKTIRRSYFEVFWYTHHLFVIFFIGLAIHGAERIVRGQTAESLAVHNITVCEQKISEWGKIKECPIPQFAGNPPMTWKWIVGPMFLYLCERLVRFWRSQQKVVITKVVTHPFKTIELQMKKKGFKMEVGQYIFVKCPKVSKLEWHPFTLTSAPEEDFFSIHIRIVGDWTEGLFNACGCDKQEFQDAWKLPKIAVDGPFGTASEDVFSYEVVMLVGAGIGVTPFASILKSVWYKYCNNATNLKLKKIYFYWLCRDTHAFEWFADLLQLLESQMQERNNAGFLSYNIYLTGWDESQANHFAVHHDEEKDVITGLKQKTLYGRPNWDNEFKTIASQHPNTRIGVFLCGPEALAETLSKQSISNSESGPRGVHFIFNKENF

[19] = biological target: NADPH oxidase 4 (Homo sapiens) (UniProt Q9NPH5); experiment: NOX4-dependent H2O2 signal modulators, primary screen, NOX inhibitor project, cell-based, HEK293-NOX4, tetracycline-induced, Amplex Red fluorescence (AID 1160); conditions: 45 min, higher = more signal, called active from +8 up or from −8 down
Sequence of NADPH oxidase 4 (Homo sapiens) (Q9NPH5 whole entry, looked up): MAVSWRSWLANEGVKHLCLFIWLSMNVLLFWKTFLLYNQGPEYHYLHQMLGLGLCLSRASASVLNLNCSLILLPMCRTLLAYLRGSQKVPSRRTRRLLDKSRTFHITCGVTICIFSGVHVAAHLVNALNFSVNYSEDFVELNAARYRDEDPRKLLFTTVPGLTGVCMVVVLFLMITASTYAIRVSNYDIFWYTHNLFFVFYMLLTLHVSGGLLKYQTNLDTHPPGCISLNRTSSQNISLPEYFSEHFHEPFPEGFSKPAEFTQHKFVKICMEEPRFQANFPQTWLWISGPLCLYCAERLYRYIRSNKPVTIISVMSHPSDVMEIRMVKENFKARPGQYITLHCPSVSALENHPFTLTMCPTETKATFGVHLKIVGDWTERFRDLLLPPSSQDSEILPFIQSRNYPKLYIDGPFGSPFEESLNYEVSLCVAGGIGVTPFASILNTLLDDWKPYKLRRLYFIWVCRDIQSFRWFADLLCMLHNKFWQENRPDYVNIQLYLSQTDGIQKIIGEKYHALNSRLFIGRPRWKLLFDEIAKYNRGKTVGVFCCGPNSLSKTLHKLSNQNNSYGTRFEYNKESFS

[20] = biological target: NADPH oxidase 5 (Homo sapiens) (UniProt Q96PH1); experiment: NOX5-dependent H2O2 signal modulators, primary screen, NOX inhibitor project, cell-based, HEK293-NOX5, Amplex Red fluorescence (AID 1161); conditions: HEK293-NOX5, ionomycin, 45 min, higher = more signal
Sequence of NADPH oxidase 5 (Homo sapiens) (Q96PH1 whole entry, looked up): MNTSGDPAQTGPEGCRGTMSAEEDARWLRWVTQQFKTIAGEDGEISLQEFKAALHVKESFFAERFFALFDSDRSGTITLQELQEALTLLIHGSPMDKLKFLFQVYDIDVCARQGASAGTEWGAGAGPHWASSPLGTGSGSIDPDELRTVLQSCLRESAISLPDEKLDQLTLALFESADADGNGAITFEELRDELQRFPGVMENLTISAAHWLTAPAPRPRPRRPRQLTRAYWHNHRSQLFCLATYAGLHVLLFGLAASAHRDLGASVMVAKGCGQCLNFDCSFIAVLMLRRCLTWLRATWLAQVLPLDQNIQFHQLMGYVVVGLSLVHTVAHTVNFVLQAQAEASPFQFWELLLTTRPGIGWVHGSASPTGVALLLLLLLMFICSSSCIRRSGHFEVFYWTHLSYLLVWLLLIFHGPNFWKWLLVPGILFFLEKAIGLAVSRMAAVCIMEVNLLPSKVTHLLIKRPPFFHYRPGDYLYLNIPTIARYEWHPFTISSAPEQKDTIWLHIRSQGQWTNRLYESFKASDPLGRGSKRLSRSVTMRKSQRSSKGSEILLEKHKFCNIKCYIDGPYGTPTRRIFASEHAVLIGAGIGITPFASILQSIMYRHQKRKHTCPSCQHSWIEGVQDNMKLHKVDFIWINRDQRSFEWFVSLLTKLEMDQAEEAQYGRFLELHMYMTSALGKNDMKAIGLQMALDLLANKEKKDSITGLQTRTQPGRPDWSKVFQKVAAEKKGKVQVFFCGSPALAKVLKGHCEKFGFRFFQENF

| Compound | composite z-score [1] | z-score [2] | z-score [3] | z-score [4] | z-score [5] | composite z-score [6] | composite z-score [7] | composite z-score (Torsin-1A (Homo sapiens) [8]) | composite z-score (Torsin-1A (Homo sapiens) [9]) | composite z-score [10] | z-score [11] | composite z-score [12] | z-score [13] | z-score [14] | z-score [15] | z-score [16] | z-score [17] | z-score [18] | z-score [19] | z-score [20] |
| --- | --- | --- | --- | --- | --- | --- | --- | --- | --- | --- | --- | --- | --- | --- | --- | --- | --- | --- | --- | --- |
| CCCNC(=O)[C@@]1(Sc2ccc(C)cc2)CC(=O)N(Cc2ccccc2C(F)(F)F)[C@@H]1c1ccc(CO)cc1I | 0.168 | -4.54 (inactive) | -0.376 (inactive) | -0.231 (inactive) | -0.0562 (inactive) | 1.17 | -0.0405 | 1.26 | 1.47 | 1.88 | 0.0676 (inactive) | 0.0999 | 5.14 (inactive) | 0.0162 (inactive) | 0.378 (inactive) | -1.95 (inactive) | 2.26 | 0.781 (inactive) | -2 (inactive) | -0.0781 |
| Cc1ccc(S[C@]2(C(=O)O)CC(=O)N(Cc3ccccc3C(F)(F)F)[C@@H]2c2ccc(CO)cc2I)cc1 | 0.192 | -1.03 (inactive) | 0.586 (inactive) | -0.619 (inactive) | 1.81 (inactive) | -0.584 | -0.193 | -0.46 | 1.98 | 0.0365 | -1.17 (inactive) | 0.737 | 6.52 (inactive) | 0.427 (inactive) | 0.591 (inactive) | 0.402 (inactive) | 0.0721 | 1.63 (inactive) | -1.72 (inactive) | 1.12 |
| O=C(NCc1ccccc1)[C@@H]1c2ccccc2C(=O)N(C2Cc3ccccc3C2)[C@H]1c1ccc(CO)cc1 | 0.303 | -0.746 (inactive) | 0.317 (inactive) | 0.764 (inactive) | 0.134 (inactive) | 0.49 | 0.196 | -0.0754 | 0.165 | 1.31 | -1.25 (inactive) | 0.315 | 3.46 (inactive) | -0.627 (inactive) | -0.0549 (inactive) | 0.353 (inactive) | -0.543 | -0.0422 (inactive) | -1.3 (inactive) | -1.41 |
| COCCOC(=O)N1C(=O)[C@@]2(c3ccccc31)[C@H](C(=O)N1CCCCCCC1)[C@H]1C(=O)O[C@H](c3ccccc3)[C@H](c3ccccc3)N1[C@@H]2c1ccc(OCCO)cc1 | 2.59 | -2.7 (inactive) | -0.276 (inactive) | -1.29 (inactive) | -0.791 (inactive) | 4.29 | 2.4 | 3.22 | 3.39 | 2.31 | -0.448 (inactive) | 3.13 | 8.64 (active) | 1.89 (inactive) | 1.31 (inactive) | 0.976 (inactive) | 0.213 | -0.0367 (inactive) | 0.867 (inactive) | 1.53 |
| COc1ccc([Si](C)(C)[C@H]2[C@H](CCO)O[C@@]3(C(=O)N(Cc4ccccc4)c4ccc(N5CCCCC5=O)cc43)[C@@H]2C)cc1 | 0.116 | -7.68 (inactive) | -1.98 (inactive) | 4.22 (inactive) | -1.16 (inactive) | 0.381 | -0.118 | 0.23 | 1.67 | 0.929 | 0.663 (inactive) | 0.0844 | 6.61 (inactive) | 2.24 (inactive) | 1.45 (inactive) | 1.72 (inactive) | 0.204 | -1.16 (inactive) | 0.636 (inactive) | 1.81 |
| COC(=O)[C@@]1(Cc2ccccc2)[C@H]2c3cc(C(=O)N(C)C)n(CCc4c[nH]c5ccc(O)cc45)c3C[C@H]2CN1C(=O)c1ccccc1 | 0.0434 | -1.51 (inactive) | 0.562 (inactive) | 0.0041 (inactive) | 0.1 (inactive) | 0.0497 | 0.0878 | -0.343 | 0.604 | 0.647 | 0.263 (inactive) | -0.0831 | 7.05 (inactive) | -0.38 (inactive) | 0.102 (inactive) | -1.32 (inactive) | 1.82 | -2.52 (inactive) | -7 (inactive) | -2.41 |
| COC(=O)[C@]1(Cc2ccccc2)N=C(c2ccc(OCCCO)cc2)O[C@@H]1c1ccccc1N=[N+]=[N-] | 0.501 | -5.26 (inactive) | -0.441 (inactive) | 1.34 (inactive) | -1.47 (inactive) | 0.291 | -0.0221 | -0.0019 | 0.0366 | 0.354 | -1.19 (inactive) | -0.324 | 28 (active) | 24.7 (active) | 0.883 (inactive) | 4.33 (inactive) | 0.483 | -0.936 (inactive) | 1.14 (inactive) | 0.0948 |
| C=C(CCCC)/C(=C/C[C@H](OC(C)=O)c1ccccc1OCCO)c1cnc2ccccc2c1 | 0.382 | -1.45 (inactive) | 0.489 (inactive) | 4.07 (inactive) | 0.55 (inactive) | 0.36 | -0.157 | 0.0711 | 0.878 | 1.49 | -0.413 (inactive) | -0.0054 | 17.5 (active) | 2.17 (inactive) | 1.32 (inactive) | 0.996 (inactive) | -0.0149 | -1.41 (inactive) | -0.361 (inactive) | -1.62 |
